Among the data in PubChem BioAssay (NCATS) are Potency values, retold here.

Assay [1] in a line: qHTS of pediatric cancer cell lines to identify multiple opportunities for drug repurposing: Primary screen for TC32 cells (AID 1347089). Also: nearly all actives have a fitted effect of over 60% in size. The gist of the method:
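A viability screen of TC32 cells was run over 48 h, with primary MIPE doses spanning 0.78 nM–46 µM and NPC doses 0.59 nM–46 µM. ATP luminescence (CellTiter-Glo) served as the read-out.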

Assay [2] in a line: qHTS of pediatric cancer cell lines to identify multiple opportunities for drug repurposing: Primary screen for DAOY cells (AID 1347090). Also: nearly all actives have a fitted effect of over 55% in size. The gist of the method: (§1)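 Eight- or eleven-point concentration series, 48 h treatment at 37 degrees C in growth media; readout CellTiter-Glo luminescence. Potency and efficacy were taken from the concentration-response curves.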
Assay [3] in a line: qHTS of pediatric cancer cell lines to identify multiple opportunities for drug repurposing: Primary screen for SJ-GBM2 cells (AID 1347091). The method, boiled down:
as §1

The nature of assay [4]: qHTS of pediatric cancer cell lines to identify multiple opportunities for drug repurposing: Primary screen for A673 cells (AID 1347092). Also: nearly all actives have a fitted effect of over 45% in size. The method, boiled down: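 Titration-based qHTS on A673 cells: MIPE compounds spanned 11 points (0.78 nM to 46 µM final), NPC compounds 8 points (0.59 nM to 46 µM final). Viability after 48 h was measured by ATP luminescence.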
A short description of assay [5]: qHTS of pediatric cancer cell lines to identify multiple opportunities for drug repurposing: Primary screen for SK-N-MC cells (AID 1347093). The method, boiled down: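 Metabolically active cells were quantified by ATP-dependent luminescence (CellTiter-Glo, 15 min at room temperature) following 48 h treatment. Cells had been plated at 500-1,000 per well and settled for 5 h beforehand.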

The nature of assay [6]: qHTS of pediatric cancer cell lines to identify multiple opportunities for drug repurposing: Primary screen for BT-37 cells (AID 1347094). The gist of the method: (§2)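 Viability was measured as metabolically active cells after 48 hours of treatment, read by CellTiter-Glo luminescence. Compounds were tested at multiple final concentrations, giving concentration-response curves.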

A short description of assay [7]: qHTS of pediatric cancer cell lines to identify multiple opportunities for drug repurposing: Primary screen for NB-EBc1 cells (AID 1347095). The gist of the method: as §2
The nature of assay [8]: qHTS of pediatric cancer cell lines to identify multiple opportunities for drug repurposing: Primary screen for U-2 OS cells (AID 1347096). Also: nearly all actives have a fitted effect of over 50% in size. The gist of the method:
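Cells (500-1,000/well) in growth media were settled 5 h at 37 degrees C, then given compounds for 48 h. Viability was read as CellTiter-Glo luminescence. Primary runs used MIPE at 11 points (0.78 nM-46 µM) and NPC at 8 points (0.59 nM-46 µM); follow-ups used 11 points.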

Structures are written as SMILES. Results filed as inconclusive are left out. Activity calls are given as the source filed them. Calls follow the shape of the dose curve; as a rule, active = well fitted curve in the direction sought with a large enough effect; inconclusive = small, poorly fitted or top-dose-only effect, or another doubt; inactive = no such curve, though single readings can be large; an effect the other way counts as inactive or inconclusive.
Potency is read from the fitted curve at half-maximal effect.

On to `CCCCc1nc2cc(C=CC(=O)NO)ccc2n1CCN(CC)CC`, for which the Potency in assay [1] was 5870 nM (active); in assay [2], 3720 nM (active); in assay [3], 469 nM (active); in assay [4], 118 nM (active); in assay [5], 29.6 nM (active); in assay [6], 48.5 nM (active). Besides, the Potency in assay [7] was 590 nM (active); in assay [8], 743 nM (active).
Consider `CN[C@H]1CCc2cc(OC)c(OC)c(OC)c2-c2ccc(OC)c(=O)cc21`, for which the Potency in assay [1] was 37 nM (active); in assay [2], 3.7 nM (active); in assay [3], 1 nM (active); in assay [4], 1.2 nM (active); in assay [6], 6.1 nM (active); in assay [7] it was 1 nM (active).
Consider `Cc1cc(C(=O)N2CCN(c3cccc(Cl)c3)CC2)n(-c2ccccc2)n1`, for which the Potency in assay [1] is 2940 nM (active); in assay [2], 743 nM (active); in assay [3], 118 nM (active); in assay [4], 590 nM (active); in assay [5], 118 nM (active); in assay [7] it was 66.2 nM (active).
For the compound `O=C(CCCCCCNC(=O)c1cnc(N(c2ccccc2)c2ccccc2)nc1)NO`, the Potency in assay [1] is 18600 nM (active); in assay [2] it was 18700 nM (active); in assay [3] it was 5260 nM (active); in assay [4], 9350 nM (active); in assay [5] it was 2960 nM (active); in assay [6] it was 15300 nM (active). Besides, the Potency in assay [7] is 4180 nM (active). Moreover, the Potency result in assay [8] was “inactive”.
With `CNC(=O)c1ccccc1Nc1nc(Nc2ccc(N3CCOCC3)cc2OC)ncc1Cl`, the Potency in assay [1] was 3300 nM (active); in assay [2] it was 14800 nM (active); in assay [3], 2350 nM (active); in assay [4], 1870 nM (active); in assay [5], 209 nM (active); in assay [7] it was 662 nM (active). The Potency in assay [8] is 18700 nM (active).
For `O=C1CCC[C@@H]2[C@H]3CCC[N+]4([O-])CCC[C@@H](CN12)[C@@H]34` (some centres undefined), the Potency entry in assay [1], in assay [2], in assay [3], in assay [4], in assay [5] and in assay [6] was “inactive” throughout. Moreover, the Potency result in assay [7] and in assay [8] was “inactive” each time.
For the compound `CC(C)c1cc(C(=O)N2Cc3ccc(CN4CCN(C)CC4)cc3C2)c(O)cc1O`, the Potency in assay [1] was 1040 nM (active); in assay [2], 935 nM (active); in assay [3] it was 372 nM (active); in assay [4], 296 nM (active); in assay [5], 332 nM (active); in assay [7], 132 nM (active).
With `O=c1[nH]c(=O)n(C2CCCO2)cc1F` (centres undefined), the Potency entry in assay [1], in assay [2], in assay [3], in assay [4], in assay [5] and in assay [6] was “inactive” each time. Moreover, the Potency result in assay [7] and in assay [8] was “inactive” throughout.
As to `Cc1ccc(NC(=O)C2(c3ccc4c(c3)OC(F)(F)O4)CC2)nc1-c1cccc(C(=O)O)c1`, the Potency in assay [1] was 234 nM (active); in assay [2], 469 nM (active); in assay [3], 37.2 nM (active); in assay [4] it was 59 nM (active); in assay [5], 46.9 nM (active); in assay [6], 38.5 nM (active). In addition, the Potency is 66.2 nM (active) in assay [7] and 590 nM (active) in assay [8].
As to `CCOc1cc2ncc(C#N)c(Nc3ccc(F)c(Cl)c3)c2cc1NC(=O)C=CCN(C)C`, the Potency is 18600 nM (active) in assay [1]; 118 nM (active) in assay [2]; 935 nM (active) in assay [3]; 29.6 nM (active) in assay [4]; 46.9 nM (active) in assay [5]; 9350 nM (active) in assay [7]. For the same compound, the Potency result in assay [8] is “inactive”.
As to `CC1(C)CCC(c2ccc(Cl)cc2)=C(CN2CCN(c3ccc(C(=O)NS(=O)(=O)c4ccc(N[C@H](CCN5CCOCC5)CSc5ccccc5)c(S(=O)(=O)C(F)(F)F)c4)cc3)CC2)C1`, in assay [1], the Potency entry is “inactive”. Further, the Potency in assay [2] is 7430 nM (active); in assay [3], 23.5 nM (active); in assay [4] it was 4690 nM (active); in assay [5], 11.8 nM (active); in assay [7] it was 18.7 nM (active); in assay [8] it was 7430 nM (active).
As for `Nc1ncnc2c1c(-c1cnc3[nH]ccc3c1)nn2C1CCCC1`, the Potency in assay [1] is 5870 nM (active); in assay [2], 3720 nM (active); in assay [3] it was 132 nM (active); in assay [4], 1870 nM (active); in assay [5], 66.2 nM (active); in assay [6] it was 1720 nM (active). Also, the Potency in assay [7] was 469 nM (active); in assay [8], 2350 nM (active).
In the case of `CCC[C@H](NC(=O)C(C#N)=Cc1cccc(Br)n1)c1ccccc1`, the Potency entry in assay [1] and in assay [8] was “inactive” in each case. Moreover, the Potency in assay [2] was 14800 nM (active); in assay [3], 8330 nM (active); in assay [4], 9350 nM (active); in assay [5], 18700 nM (active); in assay [7], 8330 nM (active).
As to `CN(C)Cc1c(C(=O)NCCOc2ccc(C(=O)NO)cc2)oc2ccccc12`, the Potency in assay [1] was 5870 nM (active); in assay [2] it was 3720 nM (active); in assay [3] it was 1050 nM (active); in assay [4], 935 nM (active); in assay [5] it was 743 nM (active); in assay [6], 1930 nM (active). Also, the Potency is 662 nM (active) in assay [7] and 2960 nM (active) in assay [8].
Turning to `Cc1[nH]nc2ccc(-c3cncc(OC[C@@H](N)Cc4ccccc4)c3)cc12`, the Potency in assay [1] was 4660 nM (active); in assay [2], 2960 nM (active); in assay [3], 743 nM (active); in assay [4], 235 nM (active); in assay [6], 1220 nM (active); in assay [7], 469 nM (active).
As to `Cc1ccc(C(=O)Nc2ccc(CN3CCN(C)CC3)c(C(F)(F)F)c2)cc1C#Cc1cnc2cccnn12`, the Potency is 14700 nM (active) in assay [1]; 18700 nM (active) in assay [2]; 3720 nM (active) in assay [3]; 2350 nM (active) in assay [4]; 2350 nM (active) in assay [5]; 6850 nM (active) in assay [6]. In addition, the values for the Potency in assay [7] and in assay [8] were 6620 nM (active) and 5900 nM (active), respectively.
On to `CNC(=O)c1ccc(N2C(=S)N(c3cnc(C#N)c(C(F)(F)F)c3)C(=O)C23CCC3)cc1F`, for which, in assay [1], the Potency entry is “inactive”. The Potency was 935 nM (active) in assay [2]; 7430 nM (active) in assay [3]; 1480 nM (active) in assay [4]; 1050 nM (active) in assay [5]; 7430 nM (active) in assay [7]; 14800 nM (active) in assay [8].
`Nc1nc(-c2nn(Cc3ccccc3F)c3ncccc23)nc(N)c1N1CCOCC1`: the Potency result in assay [1], in assay [2], in assay [6], in assay [7] and in assay [8] was “inactive” each time.
As to `CC(C)c1cc(-c2n[nH]c(=O)n2-c2ccc3c(ccn3C)c2)c(O)cc1O`, the Potency is 131 nM (active) in assay [1]; 118 nM (active) in assay [3]; 118 nM (active) in assay [4]; 52.6 nM (active) in assay [5]; 122 nM (active) in assay [6]; 93.5 nM (active) in assay [7].
